Screening data as filed in PubChem.
The sample as a whole holds a higher share of hits than the screen did.
MgrA DNA FP – S. aureus MgrA-DNA binding modulation; inhibition, % (no concentration beside the values); hit rate 0.13% among 84,000; fluorescence polarization; in the data active = inhibition above about 30%, passing the limit was not always enough;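 also: 0% = protein plus DNA without compound and 100% = DNA alone without protein; higher means less MgrA bound to DNA so lower polarization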
An asterisk follows results filed as active.

SMILES | MgrA DNA FP
O=C(NCCSCc1ccco1)Nc1cc(Cl)cc(Cl)c1 | 0
CCc1c2c(nn1-c1cc(Cl)ccc1OC)CCCC2=O | -1
CC1=C/C(=N\S(=O)(=O)c2ccccc2)C=CC1=O | 38
CCOC(=O)c1c(C)n(-c2ccccc2)c2c1cc(OC(=O)c1cccc(OC)c1)c1ccccc12 | -2
S=C(/N=C(\Nc1ccccc1)c1ccccc1)Nc1ccccc1 | 1
CCOc1ccc(N/C=C/C(=O)c2ccco2)cc1 | 2
O=c1cc(O)c2sc3nc(-c4ccco4)cc(C(F)(F)F)c3c2[nH]1 | 88*
CC(N)c1ccccc1OC(F)F (centres undefined) | 3
CCCN(CC1CC1)C(=S)Nc1ccccc1OC | -1
Cc1cccc(NC(=O)N2CCC(C)CC2)c1C | 2
O=S(=O)(c1cccc(C(F)(F)F)c1)N1CCCC1c1cccnc1 (centres undefined) | 2
Nc1ccc(N2CCCCC2)cc1 | -1
N#Cc1c(C(F)(F)F)cc(-c2cccs2)[nH]c1=O | 3
C=C(C)C1Cc2cc3ccc(=O)oc3cc2O1 (centres undefined) | -3
CCCSc1nnc(Cn2c(=O)sc3ccccc32)n1CCc1ccccc1 | -1
CCS(=O)(=O)Nc1ccc(Cc2ccncc2)cc1 | 2
O=S(=O)(c1ccc2c(c1)OCCO2)N1CCCCC1c1cccnc1 (centres undefined) | 58*
O=C(O)c1ccc(-c2ccccc2)cc1 | 5
COc1ccc([C@H]2Sc3ccccc3N(CCN(C)C)C(=O)[C@H]2OC(C)=O)cc1 | 96*
O=C(O)Cc1c[nH]c2ccccc12 | 1
Cc1cc(N)c2ccccc2[n+]1CCCCCCCCCC[n+]1c(C)cc(N)c2ccccc21 | 55*
COc1ccc(-c2ccc(/C=c3\sc4nc5ccccc5n4c3=O)o2)c([N+](=O)[O-])c1 | 0
CCOC(=O)c1[nH]c(Cc2[nH]c(C(=O)OCC)c(C)c2CC(=O)OC)c(CCC(=O)OC)c1C | 0
CCc1cc2cc(C)cc(C)c2nc1SCC(=O)N1CCN(C(=O)c2ccco2)CC1 | 2
Cc1ccc2cc(OC(=O)c3ccc(Oc4cc(Cl)cc(Cl)c4)o3)ccc2n1 | 1
O=C(NCCCO)Nc1ccc2nc(-c3ccco3)c(-c3ccco3)nc2c1 | 77*
